Rows were chosen to be rich in hits. Some 21% of all compounds tested hit in one or more screens of this group.
CYP2C9 act – increases human cytochrome P450 2C9 activity; P11712; recombinant CYP2C9, luciferin-H conversion, luminescence; stronger effect = higher value; factor 1 = untreated enzyme, 0 = blocked; activation factor at 5 µM; 1.4% of 96,000 active;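 active = activation factor of 2 or more for CYP2C9 at a 5 µM dose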;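 note: 0 = sulfaphenazole-blocked wells and 1 = vehicle-only wells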
MRP-1 activ – activators of MRP-1 | 0.61% of 140,000 active | H69AR cells + doxorubicin, viability rescue, CellTiter-Glo | viability increase, % at 10 µM | AID 799;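 active = viability gain under doxorubicin at or above a set limit, the compound median plus 3 SD, cut at about 4.7% in these data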;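 note: MRP-1 overexpressing cells given doxorubicin 25 µM after compound pretreatment; 18-22 h compound pretreatment then 72 h with doxorubicin before readout; 0% = doxorubicin-only wells and 100% = vehicle-treated cells without doxorubicin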
CYP2C19 inhib – human CYP2C19 inhibition; P33261; CYP2C19 Supersomes, luciferin-H EGE luminescence, 30 min; inhibition, % at 5 µM; 21% of 96,000 active; AID 778;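 active = CYP2C19 inhibition above a set limit at 5 µM in the primary screen, cut at about 50% in these data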;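 note: plate controls were negative control wells for no effect and 2.5 mM tranylcypromine positive control for full effect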
Target sequence (P33261 whole entry, looked up): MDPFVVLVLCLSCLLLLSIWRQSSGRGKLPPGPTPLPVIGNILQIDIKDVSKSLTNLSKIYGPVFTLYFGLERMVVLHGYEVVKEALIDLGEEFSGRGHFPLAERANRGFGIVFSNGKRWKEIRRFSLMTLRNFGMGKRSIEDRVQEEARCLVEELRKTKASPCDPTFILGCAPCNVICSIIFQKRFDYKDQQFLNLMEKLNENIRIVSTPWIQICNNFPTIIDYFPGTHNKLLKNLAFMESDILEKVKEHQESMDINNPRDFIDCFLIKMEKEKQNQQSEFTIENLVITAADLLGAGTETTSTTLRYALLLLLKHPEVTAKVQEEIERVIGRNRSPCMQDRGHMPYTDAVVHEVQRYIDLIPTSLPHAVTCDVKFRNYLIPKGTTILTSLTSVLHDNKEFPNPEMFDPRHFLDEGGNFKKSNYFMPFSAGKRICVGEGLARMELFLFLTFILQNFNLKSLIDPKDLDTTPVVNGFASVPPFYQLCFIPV
CYP2C19 act – activators of human cytochrome P450 2C19 | 96,000 tested, under 10 active | AID 1025 | recombinant CYP2C19, luciferin-H EGE luminescence; stronger effect = higher value; 0 = fully inhibited enzyme, 1 = untreated enzyme | activation factor at 5 µM | P33261;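 active = activation factor of at least 2 at 5 µM in the primary screen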;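 note: 0 = wells with 2.5 mM tranylcypromine and 1 = vehicle-only wells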
CYP2C9 inhib – human CYP2C9 inhibition. P11712. CYP2C9 Supersomes, luciferin-H conversion, luminescence. inhibition, % at 5 µM. 20% of 96,000 active. AID 777;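 active = blocking of liver enzyme CYP2C9 beyond about 50% at 5 µM, limit read from the data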
MRP resist rev – MRP-mediated drug resistance reversal; AID 602; differential viability (reversal), % at 10 µM; 0.04% of 85,000 active; H69AR cells + 2 uM doxorubicin, CellTiter-Glo, 72 h;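 active = viability drop by adding the cancer drug above about 55%, with treated viability meeting a 40% cutoff, limit read from the data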;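 note: viability without doxorubicin minus viability with 2 µM doxorubicin for each compound; larger differential means the compound sensitizes cells more to doxorubicin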
Starred values were filed as active, the others as inactive; . = no result given.

SMILES | CYP2C9 act | MRP-1 activ | CYP2C19 inhib | CYP2C19 act | CYP2C9 inhib | MRP resist rev
COc1ccc(-n2c(=O)c3c4c(sc3n(CC(=O)NCc3ccco3)c2=O)CCC4)c(OC)c1 | . | -5 | . | . | . | 7
COc1ccc(S(=O)(=O)N2CCC(N3CCN(c4ccccc4)CC3)CC2)cc1 | 1 | -4 | 15 | 0.8 | 4 | -16
CCn1c(=S)sc2c(=O)n(-c3ccccc3)c(SC)nc21 | 0.6 | -2 | 48 | 0.5 | 39 | -25
CCOc1ccc(CCNS(=O)(=O)c2cccc3nsnc23)cc1OCC | 0.4 | 0 | 86* | 0.1 | 57* | 13
CCSc1nc2sc3c(c2c(=O)n1C1CCCCC1)CCN(C)C3 | 0.6 | . | 71* | 0.3 | 43 | 11
COc1cc(/C=N/N2CCN(C3c4ccccc4-c4ccccc43)CC2)ccc1O | 0.7 | -2 | 1 | 1 | 30 | .
O=C(CSc1ncnc2c1oc1ccccc12)OCc1ccccc1 | 0.9 | 0 | 6 | 0.9 | 12 | -1
CC(NC(=O)Nc1ccc([N+](=O)[O-])cc1)C(c1cccs1)N1CCCC1 (stereo not given) | . | -4 | . | . | . | .
CC(=O)c1coc2ccc(OCCN3CCCCC3)cc12 | 1.1 | -3 | -15 | 1.2 | -8 | 20
CN(C)S(=O)(=O)c1ccc2[nH]cc(/C=C/c3nc4ccccc4c(=O)n3-c3ccccc3)c2c1 | 0.3 | -5 | 70* | 0.3 | 69* | -2
Cc1sc2nc3c4ccccc4c(NCc4ccco4)nn3c(=O)c2c1C | 0.7 | -1 | 6 | 0.9 | 28 | -17
O=C(Nc1cccc(Cl)c1)OCc1cncs1 | 0.1 | 1 | 99* | 0 | 87* | 8
CS(=O)(=O)CCC(C(=O)OCc1ccc(Cl)cc1)N1C(=O)c2ccccc2C1=O (stereo not given) | . | -1 | . | . | . | .
Cc1cc(C(=O)OCC(=O)NCCCN2CCCC2=O)c2ccccc2n1 | 1 | 0 | 0 | 1 | -4 | 2
Cc1ccccc1NCC(=O)N/N=C\C=C\c1cccc([N+](=O)[O-])c1 | . | -1 | . | . | . | .
COc1ccc(C)cc1S(=O)(=O)N(C)CC(=O)Nc1ccc2c(c1)OCO2 | 0.1 | -1 | 58* | 0.4 | 86* | 6
Cc1ccc(NC(=O)CNc2cccc(C)c2C)c(C)c1 | 0.5 | -1 | 64* | 0.4 | 52* | 14
O=c1c(Cl)nc2cc(Cl)ccc2n1CCNc1ncc(C(F)(F)F)cc1Cl | 0.5 | -7 | 73* | 0.3 | 47 | .
Oc1ccc(Cl)cc1-c1cc(-c2ccccc2)n[nH]1 | 0.9 | -6 | 51* | 0.5 | 14 | -10
O=C(COC(=O)c1cccnc1Cl)c1ccc(Cl)cc1Cl | 2.5* | -1 | 66* | 0.3 | -149 | -1
CCOC(=O)Cc1cc(=O)n2[nH]c(C)c(-c3ccc(Cl)cc3)c2n1 | 0.5 | -6 | 4 | 1 | 50* | -15
COc1ccc(S(=O)(=O)N2CCN(C(=O)NC3CCCCC3)CC2)cc1OC | 1.5 | 1 | 5 | 0.9 | -55 | 3
Cc1ccc(NC(=O)N(CCCN2CCOCC2)Cc2cccnc2)cc1C | 0 | -1 | 100* | 0 | 96* | 3
O=C(NCc1cccc(C(F)(F)F)c1)C1CCN(c2ncccn2)CC1 | 0.3 | -1 | 16 | 0.8 | 67* | -4
C=C1CC2C3CC[C@@]4(OCOC45COCO5)[C@@]3(C)C(O)CC2[C@@]2(C)CCC(=O)C=C12 (stereo not given in full) | . | -5 | . | . | . | .
SMILES | CYP2C9 act | MRP-1 activ | CYP2C19 inhib | CYP2C19 act | CYP2C9 inhib | MRP resist rev
CC(=O)c1ccccc1NC(=O)Cn1c(=O)cnc2ccccc21 | . | -5 | . | . | . | .
CCOC(=O)c1oc2cccc(OCC(O)CNC(C)C)c2c1C (stereo not given) | 0.6 | -5 | 70* | 0.3 | 37 | -7
CCC(C(=O)NC1CCCC1)N(Cc1ccco1)C(=O)Cn1nnc(-c2ccc(C)cc2)n1 (stereo not given) | 0.3 | 1 | 83* | 0.2 | 72* | 9
Cc1ccnc(Nc2nc3ccccc3o2)n1 | 0.9 | -2 | 44 | 0.6 | 10 | -8
COc1ccc(-c2ccccc2)cc1NCc1ccc(OC)c(OC)c1 | . | -3 | . | . | . | .
Cc1sc2nc(C3CC3)nc(SCC(=O)N3CCc4ccccc4C3)c2c1C | 0.2 | -2 | 65* | 0.4 | 85* | .
CCOC(=O)c1[nH]c(C)c(C(=O)N2CCN(C(=O)c3ccco3)CC2)c1C | . | -3 | . | . | . | 13
COC(=O)Cc1c(C)c2c(OCc3nn[nH]n3)cc(C)cc2oc1=O | 0.8 | -3 | 7 | 0.9 | 17 | -1
CNc1nc(NC)nc(-n2c(C(F)(F)F)nc3ccccc32)n1 | 0.4 | 0 | 38 | 0.6 | 64* | -11

Screens deposited in PubChem BioAssay by several laboratories.
